Assay results from PubChem BioAssay (NCATS).
Inconclusive results are not listed. Entries that show only a call come without a potency. The source made the active and inactive calls. Calls follow the shape of the dose curve; as a rule, active = well fitted cell-killing curve with a large enough effect; inconclusive = small, poorly fitted or top-dose-only effect; inactive = flat fitted curve, though single readings scatter.

test: Cell Viability - LYMP2-007 (AID 979); details: LYMP2-007 lymphoblastoid cell viability; series mostly up to 92.2 µM;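 also: cells exposed to compound for 24 h before reading; nearly all actives have a fitted effect of over 60% in size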
Description: NIH Chemical Genomics Center [NCGC]
NIH Molecular Libraries Screening Centers Network [MLSCN]
National Institutes of Environmental Health Sciences [NIEHS]
National Toxicology Program [NTP]
We have developed a 1536-well cell-based assay for quantitative high throughput screening (qHTS) against a number of cell lines to determine in vitro cytotoxicity of small molecules. This particular assay uses a human lymphoblastoid cell line (LYMP2-007) purchased from Coriell Institute for Medical Research.
NCGC Assay Protocol Summary:
The CellTiter-Glo luminescent cell viability assay (Promega) is a homogeneous method to measure the number of viable cells in culture. The end point readout of this assay is based on quantitation of intracellular ATP, an indicator of metabolic activity, using the luciferase reaction. Luciferase catalyzes the oxidation of beetle Luciferin to oxyluciferin and light in the presence of ATP. The luminescent signal is proportional to amount of ATP present.
Using the CellTiter-Glo luminescent cell viability assay, the amount of cellular ATP was measured in the lymphoblastoid cell line with complete culture medium following compound treatment for 24 hours. The assay was performed in opaque white Kalypsys 1536-well plates. In the screen, tetraoctylammonium bromide was used as positive control. Library compounds were measured for their ability to cause acute toxicity in the cell line, as reflected by a decrease in intracellular ATP levels, in a concentration-dependent manner. […] AC50 values were determined from concentration-response data modeled with the standard Hill equation.
qHTS protocol for CellTiter Glo lymphoblastoid cellular assay
[Step] [Parameter] [Value] [Description]
1. Reagent; 5 uL; 2500 lymphoblastoid cells/well
2. Time; 5 hr; 37 C incubation
4. Controls; 23 nL; Tetraoctylammonium bromide 6.4pM to 92 uM
5. Time; 24 hr; 37 C incubation
6. Reagent; 5 uL; CellTiter Glo reagent
7. Time; 30 min; Room Temperature
8. Detection; Luminescence; Viewlux plate reader
Keywords: cell viability, cytotoxicity, lymphoblastoid cell line, luminescence, NTPHTS, NTPHTS_NCGC, NIEHS, DSSTox, MLSMR, MLSCN, NIH Roadmap, qHTS, NCGC

SMILES	Potency
Cc1ccc2nc(-c3ccc(N)cc3)sc2c1S(=O)(=O)O	inactive
Cc1cscn1	inactive
Cc1c(N)cccc1[N+](=O)[O-]	inactive
Cc1cc(C)cc(N)c1	inactive
Nc1ccccc1S(=O)(=O)O	inactive
O=C(O)c1cccc(Cl)c1Cl	inactive
Cc1ccc(C(C)(C)C)cc1	inactive
Cc1cc(C)cc(O)c1	inactive
CCNc1cc(O)ccc1C	inactive
CC(=O)c1ccccn1	inactive
Cc1cccc([N+](=O)[O-])c1C(=O)O	inactive
C=Cc1ccccn1	inactive
O=CNc1ccccc1	inactive
N#CCc1ccccc1[N+](=O)[O-]	inactive
O=C(O)c1ccc(Cl)cc1Cl	inactive
CCCCOCCOCCSC#N	inactive
CCOc1cccc(N)c1	inactive
O=c1[nH][nH]c(=O)c2cc([N+](=O)[O-])ccc12	inactive
CC1CCC2CC1C2(C)C (stereo not given)	inactive
c1ccc2n[nH]nc2c1	inactive

SMILES	Potency
C=C(C)OC(C)=O	inactive
CCCCC(CC)COC(=O)CCCCC(=O)OCC(CC)CCCC (stereo not given)	inactive
ICCc1ccccc1	inactive
CC(=O)c1ccccc1[N+](=O)[O-]	inactive
CC(C)Cc1nccs1	inactive
O=Cc1c(Cl)cccc1Cl	inactive
C/C(C=O)=C/c1ccccc1	inactive
Nc1ccc(Cl)cc1[N+](=O)[O-]	inactive
C=CC(=O)NC(C)C	inactive
C=C(C)C(N)=O	inactive
Cc1ccc(CO)cc1	inactive
FC(F)(F)c1cccc(Cl)c1	inactive
Clc1cc(Cl)cc(Cl)c1	inactive
Cc1cccc(C)c1	inactive
COc1ccc(N=[N+]([O-])c2ccc(OC)cc2)cc1	inactive
O=C(O)c1c(Cl)cccc1Cl	inactive
COc1ccc(OC)cc1	inactive
CCCCCO	inactive
COC(=O)c1ccccc1	inactive
c1ccc2c(c1)ccc1ncccc12	inactive
